Data: the supplement of paper PMC11732987, “Enantioselective OTUD7B fragment discovery through chemoproteomics screening and high-throughput optimisation” (Communications Chemistry, 2025)

Assays:
Assay in all cases: log2 ratio of Biotin-Ahx-Ub-VS probe labelling (fragment/DMSO); higher = less target engagement (more negative = stronger competition), active = hit call of the paper (q ≤ 0.05, log2 ratio ≤ -1)
Conditions in all cases: compound concentration: 200 uM; treatment time: 3 h
USP34 = USP34 (UniProt Q70CQ2)
How it was run: (§1)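 Each value is an average log2 ratio of fragment to vehicle, tested by unpaired t-test. The underlying Spectronaut label-free quantities were global-median-normalised, and only proteins with ≥2 unique peptides were included. Triplicate HEK293T lysate samples (495 µg) were exposed to fragment at 200 µM or vehicle for 3 h, then to Biotin-Ahx-Ub-VS at 0.5 µM final for 1 h, before NeutrAvidin enrichment of labelled DUBs, LysC and trypsin digestion, and diaPASEF LC-MS/MS.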

USP36 = biological target: T1, USP36 (UniProt Q9P275)
T1 sequence (whole entry): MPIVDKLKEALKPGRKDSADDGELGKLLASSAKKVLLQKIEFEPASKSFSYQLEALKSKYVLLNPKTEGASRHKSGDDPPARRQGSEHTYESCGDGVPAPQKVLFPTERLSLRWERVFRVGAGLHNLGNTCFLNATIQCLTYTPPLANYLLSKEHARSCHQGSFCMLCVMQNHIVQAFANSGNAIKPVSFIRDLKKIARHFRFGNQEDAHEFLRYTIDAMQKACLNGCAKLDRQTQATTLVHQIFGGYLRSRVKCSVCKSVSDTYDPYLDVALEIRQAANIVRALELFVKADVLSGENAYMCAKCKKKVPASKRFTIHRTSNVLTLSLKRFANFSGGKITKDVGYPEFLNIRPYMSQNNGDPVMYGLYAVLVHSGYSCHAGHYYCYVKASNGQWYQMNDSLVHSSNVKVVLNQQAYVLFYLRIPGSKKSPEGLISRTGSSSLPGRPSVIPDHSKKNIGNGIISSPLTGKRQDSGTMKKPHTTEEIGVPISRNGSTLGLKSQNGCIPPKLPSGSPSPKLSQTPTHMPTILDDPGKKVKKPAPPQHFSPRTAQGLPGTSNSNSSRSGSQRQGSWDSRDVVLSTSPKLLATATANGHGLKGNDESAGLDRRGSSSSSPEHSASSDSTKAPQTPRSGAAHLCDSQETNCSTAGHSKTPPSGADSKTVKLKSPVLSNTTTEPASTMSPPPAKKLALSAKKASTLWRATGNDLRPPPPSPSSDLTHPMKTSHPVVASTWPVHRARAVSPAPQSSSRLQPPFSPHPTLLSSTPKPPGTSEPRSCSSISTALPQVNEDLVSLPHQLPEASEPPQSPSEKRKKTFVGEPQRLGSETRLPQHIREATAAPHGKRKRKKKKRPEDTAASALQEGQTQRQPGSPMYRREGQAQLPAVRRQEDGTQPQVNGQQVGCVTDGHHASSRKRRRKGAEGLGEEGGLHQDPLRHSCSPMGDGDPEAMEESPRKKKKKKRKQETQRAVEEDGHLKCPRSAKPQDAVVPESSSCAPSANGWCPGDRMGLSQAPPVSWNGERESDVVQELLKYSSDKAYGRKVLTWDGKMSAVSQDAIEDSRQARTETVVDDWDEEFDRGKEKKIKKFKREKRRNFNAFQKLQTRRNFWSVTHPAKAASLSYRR
How it was run: as §1

USP38 = biological target: T2, USP38 (UniProt Q8NB14)
T2 sequence (whole entry): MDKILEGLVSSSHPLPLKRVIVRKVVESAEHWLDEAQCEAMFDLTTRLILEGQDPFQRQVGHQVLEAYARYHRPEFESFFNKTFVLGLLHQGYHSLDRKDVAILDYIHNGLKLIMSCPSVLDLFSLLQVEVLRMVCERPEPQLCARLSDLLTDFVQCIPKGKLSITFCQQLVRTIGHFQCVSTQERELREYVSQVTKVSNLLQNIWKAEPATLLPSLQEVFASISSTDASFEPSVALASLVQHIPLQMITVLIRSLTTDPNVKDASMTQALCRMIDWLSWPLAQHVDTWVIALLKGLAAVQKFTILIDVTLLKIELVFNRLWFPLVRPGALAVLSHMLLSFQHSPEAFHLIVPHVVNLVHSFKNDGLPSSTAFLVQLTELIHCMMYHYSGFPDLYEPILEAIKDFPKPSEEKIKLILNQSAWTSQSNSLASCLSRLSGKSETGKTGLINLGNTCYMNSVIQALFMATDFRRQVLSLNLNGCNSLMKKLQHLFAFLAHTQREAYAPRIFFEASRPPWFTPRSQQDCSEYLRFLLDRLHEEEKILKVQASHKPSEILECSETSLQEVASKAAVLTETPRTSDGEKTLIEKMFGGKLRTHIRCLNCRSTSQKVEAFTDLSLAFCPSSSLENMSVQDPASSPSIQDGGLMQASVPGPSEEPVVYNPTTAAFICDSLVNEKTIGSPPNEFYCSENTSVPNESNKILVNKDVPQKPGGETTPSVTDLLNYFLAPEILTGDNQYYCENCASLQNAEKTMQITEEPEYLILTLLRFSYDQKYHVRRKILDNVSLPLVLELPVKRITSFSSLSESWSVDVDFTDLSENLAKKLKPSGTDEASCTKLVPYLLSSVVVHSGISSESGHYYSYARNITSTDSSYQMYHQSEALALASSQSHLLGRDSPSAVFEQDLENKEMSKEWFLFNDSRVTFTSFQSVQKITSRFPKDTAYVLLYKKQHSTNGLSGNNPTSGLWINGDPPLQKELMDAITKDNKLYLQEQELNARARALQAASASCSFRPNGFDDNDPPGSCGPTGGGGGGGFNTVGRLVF
How it was run: as §1

USP39 = biological target: T3, USP39 (UniProt Q53GS9)
T3 sequence (whole entry): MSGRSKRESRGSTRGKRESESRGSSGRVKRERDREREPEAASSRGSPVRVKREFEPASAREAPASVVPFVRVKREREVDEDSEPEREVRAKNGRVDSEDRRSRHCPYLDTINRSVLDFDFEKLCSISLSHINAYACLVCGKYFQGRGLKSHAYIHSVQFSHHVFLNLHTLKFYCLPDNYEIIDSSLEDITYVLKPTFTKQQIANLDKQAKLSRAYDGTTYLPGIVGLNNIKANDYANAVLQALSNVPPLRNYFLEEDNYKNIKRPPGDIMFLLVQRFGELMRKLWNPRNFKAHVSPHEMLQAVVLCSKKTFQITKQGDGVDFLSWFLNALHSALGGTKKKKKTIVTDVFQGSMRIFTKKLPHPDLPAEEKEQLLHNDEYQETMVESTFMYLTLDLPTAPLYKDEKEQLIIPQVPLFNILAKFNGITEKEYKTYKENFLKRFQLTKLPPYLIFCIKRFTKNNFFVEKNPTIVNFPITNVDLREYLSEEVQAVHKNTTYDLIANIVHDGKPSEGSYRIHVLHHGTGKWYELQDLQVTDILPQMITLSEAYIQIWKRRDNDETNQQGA
How it was run: as §1

USP4 = biological target: T4, USP4 (UniProt Q13107)
T4 sequence (whole entry): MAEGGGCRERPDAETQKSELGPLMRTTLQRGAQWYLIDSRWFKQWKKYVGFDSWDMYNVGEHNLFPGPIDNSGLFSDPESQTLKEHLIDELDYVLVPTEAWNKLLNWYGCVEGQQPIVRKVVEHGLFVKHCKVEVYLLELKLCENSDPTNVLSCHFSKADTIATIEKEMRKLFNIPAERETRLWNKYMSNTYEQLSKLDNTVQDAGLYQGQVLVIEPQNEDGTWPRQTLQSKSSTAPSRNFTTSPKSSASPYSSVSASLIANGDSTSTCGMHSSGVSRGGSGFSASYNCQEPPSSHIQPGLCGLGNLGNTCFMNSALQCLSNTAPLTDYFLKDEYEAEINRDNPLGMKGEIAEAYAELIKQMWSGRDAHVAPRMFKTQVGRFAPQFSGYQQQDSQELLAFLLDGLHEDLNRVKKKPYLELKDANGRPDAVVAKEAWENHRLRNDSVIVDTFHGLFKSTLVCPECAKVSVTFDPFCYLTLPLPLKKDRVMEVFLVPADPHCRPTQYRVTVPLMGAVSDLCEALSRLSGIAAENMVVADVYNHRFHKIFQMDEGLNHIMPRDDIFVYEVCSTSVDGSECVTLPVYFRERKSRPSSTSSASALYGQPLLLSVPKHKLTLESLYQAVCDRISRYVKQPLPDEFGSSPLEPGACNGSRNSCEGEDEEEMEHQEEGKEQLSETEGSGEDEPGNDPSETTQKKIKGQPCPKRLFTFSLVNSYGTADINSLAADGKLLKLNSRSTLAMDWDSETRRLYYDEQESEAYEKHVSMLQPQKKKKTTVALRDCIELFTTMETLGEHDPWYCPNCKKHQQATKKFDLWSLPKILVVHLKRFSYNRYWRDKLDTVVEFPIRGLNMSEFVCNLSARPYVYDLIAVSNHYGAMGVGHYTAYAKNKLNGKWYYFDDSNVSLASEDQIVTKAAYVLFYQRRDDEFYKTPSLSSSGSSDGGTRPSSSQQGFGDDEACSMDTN
How it was run: as §1

Measured: log2 ratio of Biotin-Ahx-Ub-VS probe labelling

USP34, sequence (Q70CQ2 whole entry, the tested form may be a part): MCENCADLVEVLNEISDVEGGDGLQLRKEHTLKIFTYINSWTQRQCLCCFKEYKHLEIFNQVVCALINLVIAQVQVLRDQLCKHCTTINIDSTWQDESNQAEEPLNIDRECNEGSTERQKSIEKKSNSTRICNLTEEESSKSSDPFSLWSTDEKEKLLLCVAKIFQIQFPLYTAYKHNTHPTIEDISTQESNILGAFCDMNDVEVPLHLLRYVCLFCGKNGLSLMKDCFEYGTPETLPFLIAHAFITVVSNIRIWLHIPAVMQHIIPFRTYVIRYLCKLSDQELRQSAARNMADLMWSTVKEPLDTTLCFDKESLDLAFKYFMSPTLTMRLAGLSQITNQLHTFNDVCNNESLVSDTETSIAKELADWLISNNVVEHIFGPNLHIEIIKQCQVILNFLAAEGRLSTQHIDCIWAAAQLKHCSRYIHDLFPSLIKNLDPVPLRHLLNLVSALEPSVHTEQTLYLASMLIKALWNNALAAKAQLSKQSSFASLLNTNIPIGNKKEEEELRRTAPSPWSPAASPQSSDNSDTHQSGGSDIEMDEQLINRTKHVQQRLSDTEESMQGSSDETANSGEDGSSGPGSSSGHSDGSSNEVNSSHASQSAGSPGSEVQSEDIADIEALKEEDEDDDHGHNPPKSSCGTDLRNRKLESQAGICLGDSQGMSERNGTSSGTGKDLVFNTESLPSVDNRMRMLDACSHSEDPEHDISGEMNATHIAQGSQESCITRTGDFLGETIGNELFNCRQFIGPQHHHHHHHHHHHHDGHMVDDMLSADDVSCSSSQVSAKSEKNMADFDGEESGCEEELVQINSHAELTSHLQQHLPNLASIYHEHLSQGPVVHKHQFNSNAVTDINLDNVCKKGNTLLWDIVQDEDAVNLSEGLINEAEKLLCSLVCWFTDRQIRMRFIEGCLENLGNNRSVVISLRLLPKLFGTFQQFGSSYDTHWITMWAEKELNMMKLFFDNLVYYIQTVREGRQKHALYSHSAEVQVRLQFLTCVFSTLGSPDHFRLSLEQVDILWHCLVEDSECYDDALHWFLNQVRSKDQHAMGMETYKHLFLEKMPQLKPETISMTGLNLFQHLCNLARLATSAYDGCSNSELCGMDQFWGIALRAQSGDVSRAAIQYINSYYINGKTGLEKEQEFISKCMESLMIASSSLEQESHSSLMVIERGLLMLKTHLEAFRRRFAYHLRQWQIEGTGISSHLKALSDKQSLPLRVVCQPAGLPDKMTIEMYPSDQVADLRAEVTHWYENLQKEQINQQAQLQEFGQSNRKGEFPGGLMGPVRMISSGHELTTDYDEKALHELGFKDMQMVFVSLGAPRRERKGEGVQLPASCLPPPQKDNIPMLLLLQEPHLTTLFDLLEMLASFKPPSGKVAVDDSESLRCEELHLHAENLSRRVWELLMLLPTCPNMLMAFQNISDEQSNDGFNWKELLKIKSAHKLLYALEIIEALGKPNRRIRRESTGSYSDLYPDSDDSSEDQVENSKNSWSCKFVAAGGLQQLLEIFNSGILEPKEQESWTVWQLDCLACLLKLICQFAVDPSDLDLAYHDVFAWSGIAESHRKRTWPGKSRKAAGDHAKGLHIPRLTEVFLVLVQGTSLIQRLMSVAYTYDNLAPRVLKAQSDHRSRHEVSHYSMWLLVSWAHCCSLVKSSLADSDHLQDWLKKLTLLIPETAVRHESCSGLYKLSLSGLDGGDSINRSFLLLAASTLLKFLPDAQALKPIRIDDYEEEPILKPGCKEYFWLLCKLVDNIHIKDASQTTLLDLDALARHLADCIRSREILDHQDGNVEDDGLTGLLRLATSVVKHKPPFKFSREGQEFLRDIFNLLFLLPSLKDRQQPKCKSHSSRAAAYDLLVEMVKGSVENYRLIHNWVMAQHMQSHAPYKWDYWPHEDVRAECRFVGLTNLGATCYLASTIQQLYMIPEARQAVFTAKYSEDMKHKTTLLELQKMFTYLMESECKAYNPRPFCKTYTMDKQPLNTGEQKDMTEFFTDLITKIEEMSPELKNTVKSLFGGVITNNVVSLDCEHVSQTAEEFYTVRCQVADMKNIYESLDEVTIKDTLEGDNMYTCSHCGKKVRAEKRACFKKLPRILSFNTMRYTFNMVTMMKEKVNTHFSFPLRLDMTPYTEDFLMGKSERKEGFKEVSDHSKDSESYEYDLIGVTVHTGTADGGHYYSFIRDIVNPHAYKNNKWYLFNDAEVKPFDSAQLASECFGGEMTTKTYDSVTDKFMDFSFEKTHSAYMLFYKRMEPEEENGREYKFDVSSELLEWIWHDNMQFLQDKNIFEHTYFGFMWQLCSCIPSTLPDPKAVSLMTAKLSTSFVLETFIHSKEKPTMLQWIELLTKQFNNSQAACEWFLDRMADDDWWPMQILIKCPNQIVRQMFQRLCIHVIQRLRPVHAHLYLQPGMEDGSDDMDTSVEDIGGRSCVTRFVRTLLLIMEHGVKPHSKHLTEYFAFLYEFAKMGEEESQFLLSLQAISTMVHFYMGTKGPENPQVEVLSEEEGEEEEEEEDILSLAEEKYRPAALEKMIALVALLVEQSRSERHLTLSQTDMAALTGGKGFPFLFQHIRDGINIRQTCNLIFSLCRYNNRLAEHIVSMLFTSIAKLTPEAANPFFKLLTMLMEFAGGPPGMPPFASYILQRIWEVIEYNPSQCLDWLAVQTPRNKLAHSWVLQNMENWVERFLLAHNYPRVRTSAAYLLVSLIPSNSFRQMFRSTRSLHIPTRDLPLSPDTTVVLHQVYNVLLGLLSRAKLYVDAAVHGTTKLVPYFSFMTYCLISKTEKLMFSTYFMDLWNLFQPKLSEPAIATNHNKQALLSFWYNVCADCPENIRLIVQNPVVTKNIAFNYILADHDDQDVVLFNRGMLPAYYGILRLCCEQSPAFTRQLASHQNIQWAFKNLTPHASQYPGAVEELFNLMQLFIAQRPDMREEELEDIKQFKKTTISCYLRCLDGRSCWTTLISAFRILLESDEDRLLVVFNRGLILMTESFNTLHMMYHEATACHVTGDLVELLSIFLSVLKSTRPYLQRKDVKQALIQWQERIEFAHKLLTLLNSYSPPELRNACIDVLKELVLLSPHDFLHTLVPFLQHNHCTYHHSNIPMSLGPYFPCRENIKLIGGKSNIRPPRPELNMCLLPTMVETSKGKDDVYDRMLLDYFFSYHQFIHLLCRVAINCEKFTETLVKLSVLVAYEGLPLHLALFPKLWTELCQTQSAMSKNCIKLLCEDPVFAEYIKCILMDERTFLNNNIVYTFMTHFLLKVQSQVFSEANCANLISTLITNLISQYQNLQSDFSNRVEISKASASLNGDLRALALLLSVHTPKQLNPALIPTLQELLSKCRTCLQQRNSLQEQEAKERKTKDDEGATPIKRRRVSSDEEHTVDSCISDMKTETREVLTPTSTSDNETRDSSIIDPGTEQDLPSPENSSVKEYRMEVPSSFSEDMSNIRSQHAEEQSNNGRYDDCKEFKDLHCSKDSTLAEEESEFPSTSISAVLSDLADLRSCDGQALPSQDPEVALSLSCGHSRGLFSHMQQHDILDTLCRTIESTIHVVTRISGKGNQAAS

O=C(CCl)N1CCCC1c1ccsc1 (stereo not given)
inactive: USP34 -0.191 | USP36 -0.111 | USP38 -0.0937 | USP39 -0.0825 | USP4 -0.821
